GLP1R inv ag: acts as inverse agonist at human GLP-1 receptor; P43220; HEK293 GLP-1R CRE-luciferase, luminescence, 24 h; GLP-1R form is constitutively active; Potency, µM (series often up to 38.3 µM), usual class: inhibitors; 410,000 tested, 1.6% active; AID 624417; also: nearly all actives have a fitted effect of over 55% in size
Target sequence (P43220 whole entry, looked up): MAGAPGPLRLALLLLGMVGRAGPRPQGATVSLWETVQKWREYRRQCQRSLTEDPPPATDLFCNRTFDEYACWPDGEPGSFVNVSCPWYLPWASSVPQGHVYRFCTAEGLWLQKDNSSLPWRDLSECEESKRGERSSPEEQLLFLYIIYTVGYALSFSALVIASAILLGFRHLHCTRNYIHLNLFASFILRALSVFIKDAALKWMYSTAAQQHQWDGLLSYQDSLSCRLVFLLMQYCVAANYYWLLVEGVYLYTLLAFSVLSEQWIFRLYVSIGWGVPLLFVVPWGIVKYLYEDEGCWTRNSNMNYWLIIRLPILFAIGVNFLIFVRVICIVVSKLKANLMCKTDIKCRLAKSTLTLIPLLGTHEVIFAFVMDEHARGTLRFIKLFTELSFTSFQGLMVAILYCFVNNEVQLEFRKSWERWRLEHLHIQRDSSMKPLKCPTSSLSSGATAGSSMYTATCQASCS
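Assay principle: reduced luminescence from a cAMP-responsive reporter in HEK293 cells co-expressing a constitutively active GLP-1R. Conditions: 24 hr compound incubation, 37 deg C, 5% CO2.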
HEK293 tox: cytotoxic in the GLP-1 receptor inverse agonist counter-screen. HEK293 cAMP-luciferase reporter cells, luminescence, 24 h. Potency, µM (titrated, usually from 38.3 µM), hits mostly inhibitors. 410,000 tested, 0.13% active;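 also: loss of luciferase light is scored as toxicity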
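Compound-treated cells are incubated 24 hr at 37 deg C under 5% CO2 after a 12 hour attachment period, then luciferase detection reagent is added and luminescence is measured following 12 min at room temperature; lowered signal indicates toxicity.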
GLP1R ag: GLP-1 receptor (human) agonism; HEK293 GLP-1R CRE-luciferase, luminescence, 4-6 h; cells express a hypersensitive GLP-1R form; P43220; Potency, µM (doses to about 45.6 µM), usual class: activators; AID 624172; 380,000 tested, 0.007% active
ClpP mod: qHTS Assay for Activators of ClpP | ATP-dependent Clp protease proteolytic subunit (Bacillus subtilis (strain 168)), P80244 | Potency, µM (highest dose often 57.5 µM) | purified B. subtilis ClpP, FRET peptide cleavage, 20 min | 340,000 tested, 1.9% active | AID 651965, 2013; active = well fitted falling curve with a large enough effect; inconclusive = small, poorly fitted or top-dose-only effect; inactive = no such curve, though single readings can be large or run the other way; also: the source files actives as falling curves though it sought activators and does not explain the sign; nearly all actives have a fitted effect of over 65% in size
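Buffer: 100 mM Tris/HCl pH8, 100 mM KCl, 0.05% low protease BSA, 2.5% glycerol, 0.01% Tween-20. ClpP 10 microg/mL final; 20 min RT; delta FRET normalized to ADEP and DMSO controls.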
Each line names hits and unclear results; the compound was inactive in the other large screens. Compounds with a hit are over-represented: about 3.2% of the library has one in this group of screens. Unless noted, calls follow the shape of the dose curve; as a rule, active = well fitted curve in the direction sought with a large enough effect; inconclusive = small, poorly fitted or top-dose-only effect, or another doubt; inactive = no such curve, though single readings can be large; an effect the other way counts as inactive or inconclusive.

CC1(C)CC2CC(C)(CN2C(=O)COC(=O)c2ccc(Cl)cc2N)C1 (stereo not drawn)	GLP1R inv ag inconclusive, ClpP mod 28.2µM
O=C(N/N=C/c1ccc(F)c(F)c1)c1cc2c(s1)-c1ccccc1CC2	ClpP mod 32µM
CC(C)(C)c1ccc(C(=O)Nc2ccc(Oc3cccnc3)nc2)cc1	GLP1R inv ag 8.9µM
Cc1c(C(=O)NCc2ccc(F)cc2)oc2ccc(S(=O)(=O)N3CCCCC3)cc12	GLP1R inv ag 10µM (no result: GLP1R ag)
Cc1ccsc1CCN1C(=O)N(c2ccccc2)C(=O)C1CC(=O)Nc1ccc(Cl)cc1 (stereo not drawn)	GLP1R inv ag 10µM (no result: GLP1R ag)
C=CCC[C@@H](Cc1ccc(F)cc1)C(=O)OC[C@H](Cc1c[nH]c2ccccc12)NC(=O)[C@@H](CC=C)CC(=O)N[C@@H](CO)Cc1ccccc1	GLP1R inv ag inconclusive
CNc1oc(-c2ccccc2F)nc1S(=O)(=O)c1ccc(C)cc1	ClpP mod 10µM
CN(Cc1ccccc1N1CCCC1)C(=O)c1cc2ccccc2o1	GLP1R inv ag 10µM (no result: ClpP mod)
CN(C(=O)c1cc2nc(-c3ccco3)cc(C(F)(F)F)n2n1)c1ccc(OC(F)(F)Cl)cc1	none
O=C(COc1ccc(Cl)cc1)Nc1ccc(Cc2ccncc2)cc1	GLP1R inv ag inconclusive, ClpP mod 7.08µM
O=S(=O)(c1ccc(Br)cc1)c1nnn2c1nc(Nc1cccc(C(F)(F)F)c1)c1sccc12	none (no result: GLP1R ag)
Cc1ccc(OC(C)C(=O)N2CCN(CCc3ccncc3)CC2)cc1C (stereo not drawn)	GLP1R inv ag inconclusive (no result: GLP1R ag)
CCn1cc(C2C(C(=O)Nc3cc(C)ccn3)=C(C)NC3=C2C(=O)CC(C)(C)C3)c(C)n1 (stereo not drawn)	ClpP mod 10µM
O=C(Cc1cn(Cc2cccc(Cl)c2)c2ccccc12)N1CCCCCC1	GLP1R inv ag 10µM
O=C(COc1ccc2ccccc2c1Br)N1CCCCC1	GLP1R inv ag 10µM
CCN1CCOC(=O)C1CC(=O)Nc1ccc(C)c(Cl)c1 (stereo not drawn)	none
Cc1ccc(NC(=O)CCCn2c(=O)c3cccn3c3ccccc32)cc1C	none (no result: GLP1R ag)
CCCCN1C(=O)c2[nH]nc(-c3ccccc3O)c2C1c1cc(Br)c(O)c(OC)c1 (stereo not drawn)	GLP1R inv ag inconclusive (no result: GLP1R ag)
COc1ccccc1/C=C/c1nc(C#N)c(NC2CCCCC2)o1	GLP1R inv ag inconclusive, ClpP mod 2.8µM (no result: GLP1R ag)
CC(C)CCNC(=O)C(c1cccnc1)N(CCc1ccccc1)C(=O)Cn1nnc2ccccc21 (stereo not drawn)	ClpP mod 18µM
COc1cc2c(-c3ccccc3C)nc3c(c(C)nn3-c3ccccc3)c2cc1OC	none (no result: GLP1R ag)
Cc1ccc(S(=O)(=O)NCC(=O)NCC2CCCCC2)cc1C	HEK293 tox inconclusive (no result: ClpP mod)
C=CCC[C@H](Cc1ccc(F)cc1)C(=O)OC[C@@H](Cc1c[nH]c2ccccc12)NC(=O)[C@@H](CC=C)CC(=O)N[C@@H](CO)Cc1ccccc1	GLP1R inv ag 7.08µM, HEK293 tox inconclusive
Cc1cc(-c2ccccc2)nc2[n+]1CCN2C	ClpP mod 28.2µM
CC(=O)Nc1ccc2nc(-c3ccncc3)[nH]c2c1	ClpP mod 25µM
CN1C(=O)Cc2cc(S(=O)(=O)CCC(=O)Nc3ccccc3)ccc21	none (no result: GLP1R ag)
O=C(NCc1ccccc1)C1(C(F)(F)F)C/C(=C/CCO)CCCO1 (stereo not drawn)	none
CCN1CCN(c2ncc3c(n2)CCN(Cc2sccc2C)C3)CC1	GLP1R inv ag inconclusive (no result: GLP1R ag)
CCCn1nc(C(=O)N2CCc3ccccc32)c2ccccc2c1=O	GLP1R inv ag inconclusive
COc1ccccc1NC(=O)N(Cc1nnc2n1CCCCC2)c1ccc(F)cc1	none
Cc1cccc(N2CCN(C(=O)c3ccc4c(c3)N(Cc3cccc(Cl)c3)C(=O)c3ccccc3S4=O)CC2C)c1 (stereo not drawn)	GLP1R inv ag inconclusive (no result: GLP1R ag)
Cc1ccc(NC(=O)C2SC(=Nc3ccccc3)C(C(=O)Nc3ccc(Cl)cc3)=C2N)cc1 (stereo not drawn)	GLP1R inv ag inconclusive (no result: ClpP mod)
CC(C)(C)c1ccc(NC(=O)NC2CCCc3ccccc32)cc1 (stereo not drawn)	GLP1R inv ag 3.2µM
CC1CCC(NC(=O)c2ccc3c(c2)N(Cc2ccccc2F)C(=O)c2ccccc2S3=O)CC1 (stereo not drawn)	none
CC(C)(C)NC(=O)c1nc2nc(-c3ccccc3)cc(C(F)(F)F)n2n1	ClpP mod 28µM
CCn1c(SCC(=O)N2CCC(C)CC2)nnc1-c1ccc(S(=O)(=O)N2CCN(C)CC2)cc1	ClpP mod 32µM
COC(=O)NNC(=O)COc1ccc2ccccc2c1Br	ClpP mod 25.1µM
COc1ccc(-c2c[n+]3c4n2CCCCC4=C(c2ccc(Br)cc2)C3)cc1	GLP1R inv ag inconclusive, ClpP mod 22.4µM
NC1=NC[C@H](Cc2ccc(O)cc2)N1CCc1cccc(F)c1	none
CCOc1cc(C(=O)Nc2ccc(-c3nnc4n3CCCCC4)cc2)cc(OCC)c1OCC	none
CC(C(=O)NC(=O)NCc1ccccc1)N1C(=O)c2ccccc2C1=O (stereo not drawn)	none
Cc1ccc(NC(=O)C(Cc2ccccc2)n2cccc2)c(C)c1 (stereo not drawn)	GLP1R inv ag inconclusive (no result: GLP1R ag)
